Some test systems named below: HCT-15 colon; HT29 colon; SNB-19 CNS; U251 CNS; PC-3 prostate; SK-MEL-5 melanoma; UACC-62 melanoma; LOX IMVI melanoma; SK-MEL-28 melanoma; SK-MEL-2 melanoma; SN12C renal; UO-31 renal; TK-10 renal; ACHN renal; CAKI-1 renal; A498 renal; CCRF-CEM leukemia; MOLT-4 leukemia; EKVX NSCLC.
Common to all, as to assay: NCI-60 one-dose screen, 48 h (100 = growth as untreated, 0 = no growth, -100 = all killed)
What all share (settings): 10 µM unless noted

About 83,000 compounds went through this panel and 20% of them were active in at least one assay; those are over-represented in the sample as a whole.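 Cells were grown in 96-well plates and exposed to the test compound at a single concentration for 48 hours; results are reported as percent growth, with values below 10 considered active.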 Unmarked numbers belong to inactive results. Active and inactive are the calls of the source.

Turning to `Cc1csc(NC(c2ccc(Br)cc2)c2c(C)nc3ccccn23)n1` (stereo not drawn), the growth with HCT-15 colon was 88.8%; in the test on HT29 colon, 72.4%; in the test with SNB-19 CNS it was 94.2%; in the test with U251 CNS it was 88.8%; with PC-3 prostate it was 71.5%; with SK-MEL-5 melanoma, 94.7%. Besides, the growth in the test with UACC-62 melanoma was 81.9%; with LOX IMVI melanoma, 90.9%; in the test with SK-MEL-28 melanoma it was 108%; in the test with SK-MEL-2 melanoma, 86.2%; with SN12C renal, 94.8%; in the test on UO-31 renal, 55.9%. Further, the growth with TK-10 renal was 116%; with ACHN renal, 97.5%; in the test on CAKI-1 renal it was 80.8%; in the test with A498 renal, 67.3%; in the test on CCRF-CEM leukemia it was 89.1%; in the test with MOLT-4 leukemia it was 87.1%.
Consider `CCC(=O)OC1=CN2C(=NC(c3ccc(N)cc3)=CC2c2cc(OC)c(OC)c(OC)c2)S1` (stereo not drawn), for which the growth in the test with HCT-15 colon is 27.6%; in the test on HT29 colon, 3.44% (active); in the test on SNB-19 CNS, 83.8%; in the test on U251 CNS it was 46.3%; in the test on PC-3 prostate it was 49%; in the test with SK-MEL-5 melanoma, 66.9%. Moreover, the growth in the test on UACC-62 melanoma was 78%; with LOX IMVI melanoma it was 45.3%; in the test on SK-MEL-28 melanoma, 50.8%; with SK-MEL-2 melanoma, 64%; with SN12C renal it was 53.5%; in the test with UO-31 renal it was 58.7%. Further, the growth was 79.2% in the test on TK-10 renal; 60.5% in the test on ACHN renal; 75.1% with CAKI-1 renal; 81.9% with A498 renal; 8.95% (active) with CCRF-CEM leukemia; 39.8% in the test with MOLT-4 leukemia.
Regarding `COc1cc(-c2nn(-c3cccc(NC(=O)Nc4ccc(Cl)c(Cl)c4)c3)cc2-c2ccncc2)ccc1Cl`, the growth with HCT-15 colon was 12.7%; in the test with HT29 colon, 1.12% (active); with SNB-19 CNS, 27.2%; with U251 CNS it was -6.02% (active); in the test on PC-3 prostate it was -17.6% (active); in the test on SK-MEL-5 melanoma, -80% (active). Besides, the growth with UACC-62 melanoma was -65.1% (active); in the test on LOX IMVI melanoma it was 1.38% (active); in the test with SK-MEL-28 melanoma, 4.96% (active); in the test on SK-MEL-2 melanoma, -44.2% (active); in the test on SN12C renal, 10.6%; in the test on UO-31 renal, 15.9%. Also, the growth is 10.9% with TK-10 renal; 11.5% with ACHN renal; 16.8% in the test on CAKI-1 renal; -6.82% (active) in the test on A498 renal; -7.9% (active) in the test with CCRF-CEM leukemia; -11.1% (active) with MOLT-4 leukemia.
For the compound `COc1cc(-c2nn(-c3cccc(NC(=O)c4ccc(N5CCOCC5)c(C(F)(F)F)c4)c3)cc2-c2ccncc2)ccc1Cl`, the growth in the test on HCT-15 colon is 16.7%; in the test with HT29 colon, -13.3% (active); in the test with SNB-19 CNS it was 45.1%; with U251 CNS it was 2.49% (active); with PC-3 prostate, 8.17% (active); in the test with SK-MEL-5 melanoma, 3.41% (active). The growth is 8.35% (active) with UACC-62 melanoma; 13.7% in the test with LOX IMVI melanoma; 28.4% in the test with SK-MEL-28 melanoma; -8.84% (active) in the test with SK-MEL-2 melanoma; 31% in the test on SN12C renal; 24.6% in the test with UO-31 renal. Besides, the growth in the test with TK-10 renal is 17.8%; in the test with CAKI-1 renal, 39.9%; with A498 renal, -29.7% (active); in the test on CCRF-CEM leukemia, 0.907% (active); in the test on MOLT-4 leukemia, 4.07% (active).
On to `O=C(Nc1cccc(-n2cc(-c3ccncc3)c(-c3ccc(Cl)c(O)c3)n2)c1)c1ccc(N2CCOCC2)c(C(F)(F)F)c1`, for which the growth was 26.2% in the test on HCT-15 colon; 98% in the test on HT29 colon; 65.7% in the test with SNB-19 CNS; 11.8% in the test on U251 CNS; 27.2% in the test with PC-3 prostate; 50.8% in the test with SK-MEL-5 melanoma. For the same compound, the growth in the test with UACC-62 melanoma was 49.2%; with LOX IMVI melanoma, 9.98% (active); in the test with SK-MEL-28 melanoma, 1.14% (active); in the test on SK-MEL-2 melanoma, 17.6%; in the test on SN12C renal it was 73.9%; with UO-31 renal it was 36.9%. The growth is 119% in the test on TK-10 renal; 36.6% with ACHN renal; 81.2% in the test with CAKI-1 renal; 101% in the test with A498 renal; 27.9% in the test on CCRF-CEM leukemia; 29.1% in the test with MOLT-4 leukemia.
Take `Fc1ccc(CNCCNc2ncnc3c2cnn3-c2ccccc2)cc1`: the growth was 92.4% with HCT-15 colon; 93.1% with HT29 colon; 94.1% with SNB-19 CNS; 84% in the test on U251 CNS; 86.6% in the test with PC-3 prostate; 87.4% in the test with SK-MEL-5 melanoma. The growth is 101% with UACC-62 melanoma; 89.4% with LOX IMVI melanoma; 110% with SK-MEL-28 melanoma; 113% in the test on SK-MEL-2 melanoma; 89.2% in the test on SN12C renal; 62.1% in the test with UO-31 renal. For the same compound, the growth with TK-10 renal was 102%; with ACHN renal it was 100%; in the test on CAKI-1 renal it was 87.2%; in the test with A498 renal it was 77.1%; in the test with CCRF-CEM leukemia it was 86.9%; with MOLT-4 leukemia, 89.1%.
Consider `CCN(CC)CCC(CNc1c2ccc(Cl)cc2nc2ccc(OC)cc12)c1ccccc1` (stereo not drawn), for which the growth with HCT-15 colon is -18.4% (active); in the test on HT29 colon, -36.1% (active); in the test with SNB-19 CNS, 5.5% (active); with U251 CNS it was -59.1% (active); in the test with PC-3 prostate, 17.6%; in the test on SK-MEL-5 melanoma, -97.9% (active). The growth with UACC-62 melanoma was -61.2% (active); with LOX IMVI melanoma, -25.4% (active); with SK-MEL-28 melanoma it was -100% (active); in the test on SK-MEL-2 melanoma, -71.2% (active); with EKVX NSCLC, 52.1%; in the test with SN12C renal it was 16.8%. In addition, the growth is -95.2% (active) with UO-31 renal; -95% (active) in the test on ACHN renal; -40.5% (active) in the test on CAKI-1 renal; 88.8% in the test on A498 renal; 0.732% (active) with CCRF-CEM leukemia; -7.09% (active) with MOLT-4 leukemia.
For `O=c1c2sc3ncccc3c2nnn1-c1ccccc1`, the growth with HCT-15 colon was 96%; in the test on HT29 colon, 109%; in the test on SNB-19 CNS it was 93.6%; in the test with U251 CNS it was 97.7%; in the test on PC-3 prostate, 98.7%; in the test on SK-MEL-5 melanoma, 102%. The growth with UACC-62 melanoma was 105%; in the test with LOX IMVI melanoma, 104%; in the test on SK-MEL-28 melanoma, 109%; in the test on SK-MEL-2 melanoma, 101%; in the test on SN12C renal it was 98.7%; with UO-31 renal, 90.6%. Further, the growth with TK-10 renal was 126%; in the test on ACHN renal, 106%; in the test with CAKI-1 renal it was 93.5%; with A498 renal, 102%; with CCRF-CEM leukemia, 90.7%; in the test on MOLT-4 leukemia it was 97.7%.

For the origin of these results see PubChem BioAssay (NCI).
